Experimental findings from PubChem BioAssay are described below.

Test [1] has as its target Nuclear receptor coactivator 3 (Homo sapiens) (UniProt Q9Y6Q9). The test is described as follows: NCOA3 GAL4-fusion reporter inhibition – cell-based, luminescence, quadruplicate, confirmation (AID 588792;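 active = mean inhibition over 43.08%, the solvent-only control mean plus 3 SD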;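 also: 0% = DMSO treated cells and 100% = gossypol at 36 µM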). As to conditions: HEK293 GAL4-SRC3 luciferase reporter, at 3.6 µM, stronger effect = higher value. On the technique in general: A reporter such as luciferase makes a cellular process visible.

Test [2] relates to transactivating tegument protein VP16 (Human herpesvirus 1), Gal4-VP16 luciferase reporter. The test can be described thus: repression of VP16-driven luciferase reporter – cell-based, luminescence, high throughput, counter-screen for SRC3 inhibitor project (AID 588794; in the data active = inhibition above about 30%). The conditions noted are these: mammalian cells, at 3.6 µM, stronger effect = higher value.
A short description of test [3]: StAR promoter reporter inhibitors, counter-screen for LRH-1 inverse agonist project, cell-based, luminescence, high throughput (AID 651611; in the data active = inhibition above about 28%). The conditions noted are these: StAR promoter luciferase reporter counterscreen, at 3.6 µM, stronger effect = higher value. A general note: Counterscreens check selectivity or assay interference.
Test [4] addresses Nuclear receptor subfamily 5 group A member 2 (Homo sapiens) (UniProt O00482). The test is described as follows: NR5A2 activity suppression in reporter cells – cell-based, luminescence, confirmation (AID 651613).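 Also: HEK293T cells co-transfected with LRH-1 and StAR promoter luciferase reporter; 0% = vehicle wells and 100% = parental cells lacking receptor.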 As to conditions: cell-based LRH-1 luciferase reporter, inverse agonism; at 3.6 µM; stronger effect = higher value.
For test [5], the target named is Steroidogenic factor 1 (Homo sapiens) (UniProt Q13285). The test is described as follows: inverse agonism at SF1 nuclear receptor – cell-based, luminescence, high throughput, counter-screen for LRH-1 inverse agonist project (AID 651614; in the data active = inhibition above about 44%;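 also: cells cotransfected with StAR promoter reporter and SF1 expression vector; 0% = vehicle on cells with receptor and 100% = vehicle on cells lacking receptor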). The conditions noted are these: cell-based SF1 luciferase reporter, at 3.6 µM, stronger effect = higher value.
Chain of Steroidogenic factor 1 (Homo sapiens) (Q13285 whole entry, looked up, the tested form may be a part): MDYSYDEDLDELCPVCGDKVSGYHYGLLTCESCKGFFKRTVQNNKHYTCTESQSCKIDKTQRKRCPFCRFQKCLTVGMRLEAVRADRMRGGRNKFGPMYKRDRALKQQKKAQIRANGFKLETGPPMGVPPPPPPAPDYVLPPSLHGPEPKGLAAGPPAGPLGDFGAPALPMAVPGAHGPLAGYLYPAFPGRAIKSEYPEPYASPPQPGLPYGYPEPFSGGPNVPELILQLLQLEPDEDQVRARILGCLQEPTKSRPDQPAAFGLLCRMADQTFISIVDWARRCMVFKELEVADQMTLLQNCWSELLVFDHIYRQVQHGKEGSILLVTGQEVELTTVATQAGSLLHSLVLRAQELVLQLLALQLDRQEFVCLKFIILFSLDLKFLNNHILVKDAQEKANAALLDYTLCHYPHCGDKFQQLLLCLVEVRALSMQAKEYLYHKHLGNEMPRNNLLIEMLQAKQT
Test [6] in a line: compounds suppressing VP16-driven luciferase signal – cell-based, luminescence, high throughput, counter-screen for LRH-1 inverse agonist project (AID 651615; in the data active = inhibition above about 33%). The conditions noted are these: Gal4-VP16 luciferase reporter cells, at 3.6 µM, stronger effect = higher value.
Test [7] has as its system transactivating tegument protein VP16 (Human herpesvirus 1). The test is described as follows: compounds suppressing VP16-driven luciferase signal – cell-based, luminescence, single concentration, counter-screen for SRC2 inhibitor project (AID 652007; in the data active = inhibition above about 36%). The conditions noted are these: cell-based VP16 transactivation luciferase reporter, at 8.9 µM, stronger effect = higher value.
Test [8] deals with Nuclear receptor coactivator 2 (Homo sapiens) (UniProt Q15596). The test can be described thus: inhibition of GAL4-SRC2 driven luciferase expression – cell-based, luminescence, HEK293, triplicate, confirmation (AID 652008;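 active = mean inhibition above 46.5%, the solvent-only control mean plus 3 SD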;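 also: 0% = DMSO-treated cells and 100% = Gossypol at 36 µM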). As to conditions: HEK293 GAL4-SRC2 luciferase reporter, at 8.9 µM, stronger effect = higher value.
Chain of Nuclear receptor coactivator 2 (Homo sapiens) (Q15596 whole entry, looked up, the tested form may be a part): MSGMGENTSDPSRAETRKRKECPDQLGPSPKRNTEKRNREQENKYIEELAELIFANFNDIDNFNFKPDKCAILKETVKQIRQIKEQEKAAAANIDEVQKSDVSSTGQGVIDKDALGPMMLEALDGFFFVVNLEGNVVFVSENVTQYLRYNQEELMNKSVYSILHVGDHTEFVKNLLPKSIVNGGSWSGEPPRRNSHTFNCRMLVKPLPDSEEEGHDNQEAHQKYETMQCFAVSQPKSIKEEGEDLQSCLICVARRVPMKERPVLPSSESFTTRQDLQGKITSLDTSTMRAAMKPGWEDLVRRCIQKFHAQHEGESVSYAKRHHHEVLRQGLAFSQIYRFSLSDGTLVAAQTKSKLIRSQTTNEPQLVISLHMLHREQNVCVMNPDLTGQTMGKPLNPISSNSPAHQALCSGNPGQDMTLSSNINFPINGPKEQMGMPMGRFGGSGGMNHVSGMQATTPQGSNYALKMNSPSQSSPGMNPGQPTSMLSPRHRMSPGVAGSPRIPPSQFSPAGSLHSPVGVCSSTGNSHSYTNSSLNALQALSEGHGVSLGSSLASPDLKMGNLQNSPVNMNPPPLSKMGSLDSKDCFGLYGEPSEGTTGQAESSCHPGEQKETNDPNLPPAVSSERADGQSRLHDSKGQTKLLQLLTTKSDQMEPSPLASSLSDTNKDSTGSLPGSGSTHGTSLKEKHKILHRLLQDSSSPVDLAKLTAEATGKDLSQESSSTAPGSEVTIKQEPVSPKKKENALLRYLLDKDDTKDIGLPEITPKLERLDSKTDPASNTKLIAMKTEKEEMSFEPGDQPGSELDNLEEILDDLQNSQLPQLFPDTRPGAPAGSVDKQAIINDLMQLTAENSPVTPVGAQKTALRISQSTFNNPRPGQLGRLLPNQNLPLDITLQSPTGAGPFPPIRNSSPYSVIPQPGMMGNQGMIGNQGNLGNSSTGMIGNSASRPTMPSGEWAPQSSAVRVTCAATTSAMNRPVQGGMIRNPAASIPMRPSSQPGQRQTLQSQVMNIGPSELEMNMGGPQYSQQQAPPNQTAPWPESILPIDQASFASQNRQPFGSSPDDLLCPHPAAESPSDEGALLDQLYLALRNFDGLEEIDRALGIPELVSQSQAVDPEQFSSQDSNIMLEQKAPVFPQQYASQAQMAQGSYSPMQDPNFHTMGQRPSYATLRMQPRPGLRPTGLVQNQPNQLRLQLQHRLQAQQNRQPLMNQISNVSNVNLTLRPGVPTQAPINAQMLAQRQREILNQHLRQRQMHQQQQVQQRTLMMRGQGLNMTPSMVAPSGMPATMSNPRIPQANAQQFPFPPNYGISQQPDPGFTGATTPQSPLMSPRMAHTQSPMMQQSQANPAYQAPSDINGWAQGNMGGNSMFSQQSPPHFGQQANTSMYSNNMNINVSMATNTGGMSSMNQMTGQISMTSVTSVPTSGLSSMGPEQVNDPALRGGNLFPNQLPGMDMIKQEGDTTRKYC

Structures are written as SMILES. Several values for one entry are separate records, joined by “and”; a condition that tells them apart may be missing. Equal entries are not always repeated. Unmarked numbers belong to inactive results. Activity calls are given as the source filed them. Rule as the data show it, unless noted: active = inhibition above about 42%; inactive = the rest.

Chain of Nuclear receptor coactivator 3 (Homo sapiens) (Q9Y6Q9 whole entry, looked up, the tested form may be a part): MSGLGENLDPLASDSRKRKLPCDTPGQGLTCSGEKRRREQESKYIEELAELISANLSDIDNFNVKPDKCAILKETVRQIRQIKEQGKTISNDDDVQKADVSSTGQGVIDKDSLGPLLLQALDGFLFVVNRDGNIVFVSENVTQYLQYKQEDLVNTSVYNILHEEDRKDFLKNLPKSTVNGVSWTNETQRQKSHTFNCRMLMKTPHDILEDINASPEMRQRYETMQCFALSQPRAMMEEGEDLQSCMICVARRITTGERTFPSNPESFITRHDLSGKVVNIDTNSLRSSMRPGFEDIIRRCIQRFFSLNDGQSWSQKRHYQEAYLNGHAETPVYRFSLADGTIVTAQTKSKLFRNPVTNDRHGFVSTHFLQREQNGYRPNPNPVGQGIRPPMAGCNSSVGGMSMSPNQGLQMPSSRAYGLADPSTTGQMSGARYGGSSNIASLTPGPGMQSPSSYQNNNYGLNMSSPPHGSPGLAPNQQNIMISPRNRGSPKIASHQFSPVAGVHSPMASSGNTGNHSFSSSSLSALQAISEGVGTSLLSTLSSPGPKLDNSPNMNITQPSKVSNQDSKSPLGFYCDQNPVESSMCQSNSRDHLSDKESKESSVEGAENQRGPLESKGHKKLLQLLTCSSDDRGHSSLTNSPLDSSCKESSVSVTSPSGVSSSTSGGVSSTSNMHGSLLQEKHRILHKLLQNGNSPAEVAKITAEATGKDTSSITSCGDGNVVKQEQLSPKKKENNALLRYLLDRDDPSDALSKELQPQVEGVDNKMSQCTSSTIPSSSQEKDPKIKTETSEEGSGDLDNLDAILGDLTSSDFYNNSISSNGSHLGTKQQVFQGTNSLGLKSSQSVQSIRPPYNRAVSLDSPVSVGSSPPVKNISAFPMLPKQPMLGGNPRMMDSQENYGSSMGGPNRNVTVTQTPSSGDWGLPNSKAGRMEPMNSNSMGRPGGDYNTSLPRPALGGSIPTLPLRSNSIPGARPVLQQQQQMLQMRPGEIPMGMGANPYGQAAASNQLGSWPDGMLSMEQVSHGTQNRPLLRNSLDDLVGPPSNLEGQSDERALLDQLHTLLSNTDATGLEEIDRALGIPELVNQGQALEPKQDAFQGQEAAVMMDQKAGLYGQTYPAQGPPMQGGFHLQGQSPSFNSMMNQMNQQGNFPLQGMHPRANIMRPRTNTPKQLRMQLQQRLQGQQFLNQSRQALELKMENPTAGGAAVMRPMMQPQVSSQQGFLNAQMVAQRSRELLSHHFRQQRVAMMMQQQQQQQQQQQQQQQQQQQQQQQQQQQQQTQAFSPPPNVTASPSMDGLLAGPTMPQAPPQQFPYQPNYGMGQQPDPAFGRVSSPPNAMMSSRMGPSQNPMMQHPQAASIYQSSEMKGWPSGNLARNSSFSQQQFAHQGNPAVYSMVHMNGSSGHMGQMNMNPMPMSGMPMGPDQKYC
Chain of Nuclear receptor subfamily 5 group A member 2 (Homo sapiens) (O00482 whole entry, looked up): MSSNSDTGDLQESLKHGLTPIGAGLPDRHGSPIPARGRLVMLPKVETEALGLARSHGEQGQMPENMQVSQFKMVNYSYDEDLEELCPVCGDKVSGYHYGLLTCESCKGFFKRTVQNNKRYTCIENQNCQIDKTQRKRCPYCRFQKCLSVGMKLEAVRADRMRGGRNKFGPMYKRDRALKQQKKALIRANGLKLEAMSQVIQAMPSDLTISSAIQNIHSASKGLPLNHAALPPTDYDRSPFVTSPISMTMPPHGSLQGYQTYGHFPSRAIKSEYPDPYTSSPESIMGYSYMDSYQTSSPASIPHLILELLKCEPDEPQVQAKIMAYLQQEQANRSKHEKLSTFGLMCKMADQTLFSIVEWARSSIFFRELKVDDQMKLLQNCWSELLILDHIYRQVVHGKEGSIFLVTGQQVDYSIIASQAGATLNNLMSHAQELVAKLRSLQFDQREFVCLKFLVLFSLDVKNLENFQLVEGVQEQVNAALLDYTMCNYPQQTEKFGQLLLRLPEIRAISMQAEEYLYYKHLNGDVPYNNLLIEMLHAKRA

Take `NS(=O)(=O)c1ccc(Sc2nc3ccccc3s2)c([N+](=O)[O-])c1`: the inhibition was 53.3% (active) in test [1]; 27.4% in test [2]; 78.7% (active) in test [3]; 75.3% (active) in test [4]; 67.5% (active) in test [5]; 55.2% (active) in test [6]. Moreover, the inhibition was 33% in test [7] and 58.3% (active) in test [8].

For `COc1ccc(-n2c(-c3ccc(Cl)cc3)c[n+]3c2CCc2ccccc2-3)cc1`, the inhibition in test [1] is 16.3%; in test [2] it was 45.2% (active); in test [3], 30.1% (active); in test [4] it was 79.2% (active); in test [5], 69.1% (active); in test [6], 70.5% (active).

Turning to `Cc1ccc(S(=O)(=O)/C(=C/Cl)NC(=O)c2ccccc2)cc1`, the inhibition in test [1] is 26%; in test [2], 26.9%; in test [3], 42.9% (active); in test [4] it was 57.7% (active); in test [5], 51.5% (active); in test [6] it was 38.8% (active). Besides, the inhibition in test [7] is 38.9% (active); in test [8] it was 60.8% (active).

`CCNc1nc(NC(C)(C)C)nc(SC(C(C)=O)C(C)=O)n1`: the inhibition is 23.3% in test [1]; 32% (active) in test [2]; 60.2% (active) in test [3]; 72.4% (active) in test [4]; 64.2% (active) in test [5]; 49.4% (active) in test [6].

Regarding `O=C(N/N=C/c1c(O)ccc2ccccc12)c1[nH]ncc1Br`, the inhibition was 58.8% (active) in test [1]; 53.9% (active) in test [2]; 77.2% (active) in test [3]; 95.8% (active) in test [4]; 83.8% (active) in test [5]; 73.6% (active) in test [6].

As to `COc1ccc(OC)c2nc3c(C(=O)NCCN(C)C)cccc3nc12`, the inhibition was -25.8% in test [1]; 65% (active) in test [2]; 53.2% (active) in test [3]; 77.8% (active) in test [4]; 70.5% (active) in test [5]; 75.7% (active) in test [6].

Consider `C/C(=N\NC(N)=S)C12CC3CC(CC(C3)C1)C2`, for which the inhibition in test [1] is 41.6%; in test [2] it was 32.8% (active); in test [3], 20.4%; in test [4], 66.1% (active); in test [5], 71.4% (active); in test [6] it was 48.1% (active). The inhibition in test [7] is 9.52%; in test [8], 26.9%.

Consider `COc1ccc(-c2n(CC(=O)OC3CC(C)CCC3C(C)C)c3ccccc3[n+]2C)cc1` (stereo unspecified), for which the inhibition in test [1] was 57.5% (active); in test [2], 61.3% (active); in test [3], 59.1% (active); in test [4], 110% (active); in test [5] it was 79.5% (active); in test [6], 92.9% (active).

As to `Cc1ccc(CSC(Nc2ccc(F)cc2)=C(C#N)C#N)cc1`, the inhibition is 4.71% in test [1]; 28.5% in test [2]; 19.4% in test [3]; 59.8% (active) in test [4]; 59.9% (active) in test [5]; 45% (active) in test [6]. In addition, the figures for the inhibition in test [7] and in test [8] were 12.8% and 31.9%, respectively.

With `CCCCCc1ccc(OCCCC[n+]2ccccc2)c(CCCCC)c1`, the inhibition was 20.9% in test [1]; 20.9% in test [2]; 3.96% in test [3]; 41.8% (active) in test [4]; 37.9% in test [5]; 42.3% (active) in test [6].

With `Cc1cc(C)c(S(=O)(=O)/N=C2\C=C(Nc3ccc(C(=O)O)cc3)C(=O)c3ccccc32)c(C)c1`, the inhibition in test [1] was 12.8%; in test [2], 11.8%; in test [3], 40.8% (active); in test [4] it was 61.8% (active); in test [5], 61% (active); in test [6] it was 43.8% (active). The inhibition in test [7] was 6.44%; in test [8], 1.79%.

Regarding `O=C(Nc1ccc(F)cc1)Nc1cc(OCC(F)(F)F)cc(OCC(F)(F)F)c1`, the inhibition in test [1] is 17%; in test [2], 29.6% (active); in test [3], 53.8% (active); in test [4], 98.5% (active); in test [5] it was 75.6% (active); in test [6], 78% (active).

On to `CCN(C(C)=O)c1cnc(C=NNC(N)=S)c2ccccc12`, for which the inhibition in test [1] was 39.5%; in test [2], 29.1%; in test [3] it was 78.7% (active); in test [4], 75.7% (active); in test [5], 69.5% (active); in test [6] it was 69.3% (active).

In the case of `Cc1ccc(C(=O)Nc2sc3c(c2C(=O)O)CCCC3)o1`, the inhibition in test [1] is 17.1%; in test [2], 40% (active); in test [3], 32.5% (active); in test [4], 75.9% (active); in test [5], 78.6% (active); in test [6], 61.7% (active).

Consider `CN1/C(=C\C(=O)C[n+]2ccc3ccccc3c2)C(C)(C)c2ccccc21`, for which the inhibition in test [1] was 24.8%; in test [2], 50.2% (active); in test [3] it was 35.9% (active); in test [4] it was 89.6% (active); in test [5], 77.6% (active); in test [6] it was 66.7% (active).

On to `CCCCCCCCCCCCCCCC[n+]1ccccc1`, for which the inhibition in test [1] is 16.6%; in test [2], 25.1%; in test [3], 23.1% and 10.5%; in test [4] it was 47.2% (active) and 54.5% (active); in test [5] it was 57.7% (active) and 48.1% (active); in test [6], 52.6% (active) and 48.9% (active). Moreover, the inhibition in test [7] was 13.5%; in test [8] it was -2.51%.

Consider `COC(=O)c1ccc(COC(=O)c2[nH]c(C)c(C(C)=O)c2C)o1`, for which the inhibition in test [1] was 19.6%; in test [2], 15.9%; in test [3], 12.8%; in test [4] it was 54.4% (active); in test [5] it was 38.7%; in test [6], 41% (active).

As to `COc1ccc(Nc2ccncc2[N+](=O)[O-])cc1`, the inhibition was 41.1% in test [1]; 27.4% in test [2]; 13.4% in test [3]; 75.5% (active) in test [4]; 64.4% (active) in test [5]; 39.3% (active) in test [6].

On to `COC(=O)/C=C/C(=O)Nc1cccc(C(F)(F)F)c1`, for which the inhibition in test [1] is 4.81%; in test [2], 6.7%; in test [3], 46.8% (active); in test [4] it was 46.6% (active); in test [5], 58.7% (active); in test [6], 28.6%. Moreover, the inhibition in test [7] was 25.8%; in test [8], 20.4%.

With `O=C(NCc1cccnc1)/C(=C\c1ccc(-c2cccc(Cl)c2)o1)S(=O)(=O)c1ccccc1`, the inhibition in test [1] was 37.8%; in test [2] it was 13.6%; in test [3], 61.8% (active); in test [4], 87.1% (active); in test [5], 89.3% (active); in test [6] it was 74.9% (active). In addition, the inhibition in test [7] was 44% (active); in test [8], 53.1% (active).

In general, inhibition refers to the change of the read-out against control, counted positive when it falls.
